Measured values taken from PubChem BioAssay (EPA / NIEHS).
The source made the active and inactive calls. How the source made its calls: active means hit-call score of the fitted dose curve at least 0.9, where 1 is the maximum; inactive means score below 0.9.

Key:
Conditions in all cases: mRNA level, 48 h; actives raise or lower the signal
[1] = read-out: Insulin Like Growth Factor 1 (IGF1), IGF1 (gene 3479); test: LTEA_HepaRG_IGF1: Life Technologies and Expression Analysis (LTEA) Assay for Insulin Like Growth Factor 1 (IGF1) using HepaRG (AID 2283506)
How it was run: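 Endpoint: IGF1 mRNA change by qRT-PCR, housekeeping-normalized, fitted bidirectionally relative to 0.5% DMSO vehicle. Human HepaRG cells were treated 48 h in serum-free induction medium, eight half-log concentrations topping at 100 uM.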

[2] = read-out: Intercellular Adhesion Molecule 1 (ICAM1), ICAM1 (gene 3383); test: LTEA_HepaRG_ICAM1: Life Technologies and Expression Analysis (LTEA) Assay for Intercellular Adhesion Molecule 1 (ICAM1) using HepaRG (AID 2283507)
How it was run: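 ICAM1 transcript levels measured by qRT-PCR, normalized to three housekeeping genes (ACTB, GAPDH, POLR2A), after 48 h chemical exposure of HepaRG cells. Duplicate eight-point half-log series from 100 uM in 0.5% DMSO; gain or loss fitted against vehicle.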

[3] = read-out: Insulin-like growth factor-binding protein 1 (IGFBP1), IGFBP1 (gene 3484); test: LTEA_HepaRG_IGFBP1: Life Technologies and Expression Analysis (LTEA) Assay for Insulin-like growth factor-binding protein 1 (IGFBP1) using HepaRG (AID 2283508)
How it was run: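 Read-out is qRT-PCR transcript level normalized to three housekeeping genes, fitted in both directions against 0.5% DMSO. Differentiated HepaRG cells received eight half-log concentrations (top 100 uM) in duplicate for 48 h in serum-free induction medium.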

[4] = read-out: Interleukin 6 (IL6), IL6 (gene 3569); test: LTEA_HepaRG_IL6: Life Technologies and Expression Analysis (LTEA) Assay for Interleukin 6 (IL6) using HepaRG (AID 2283509)
How it was run: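 qRT-PCR read-out of IL6 transcript, normalized to three housekeeping genes, after 48 h chemical exposure of HepaRG cells; 8-point half-log series, top 100 uM, 0.5% DMSO vehicle. Bidirectional curve fitting against DMSO baseline.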

[5] = read-out: Interleukin 6 Receptor (IL6R), IL6R (gene 3570); test: LTEA_HepaRG_IL6R: Life Technologies and Expression Analysis (LTEA) Assay for Interleukin 6 Receptor (IL6R) using HepaRG (AID 2283510);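 on AC50: differentiated human HepaRG liver cells in serum-free induction medium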
How it was run: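 In this HepaRG screen, test chemicals act on cells for 48 h at up to 100 uM (eight half-log points, duplicate wells). IL6R expression is quantified by qRT-PCR after normalization to ACTB, GAPDH and POLR2A, with DMSO as baseline.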

[6] = read-out: Potassium channel subfamily K member 1 (KCNK1), KCNK1 (gene 3775); test: LTEA_HepaRG_KCNK1: Life Technologies and Expression Analysis (LTEA) Assay for Potassium channel subfamily K member 1 (KCNK1) using HepaRG (AID 2283511)
How it was run: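 HepaRG, 48 h exposure, 8-pt half-log series top 100 uM, 0.5% DMSO vehicle, duplicates. Readout: KCNK1 transcript by qRT-PCR (Fluidigm array), housekeeping-normalized; bidirectional curve fit relative to DMSO baseline.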

[7] = read-out: Keratin 19 (KRT19), KRT19 (gene 3880); test: LTEA_HepaRG_KRT19: Life Technologies and Expression Analysis (LTEA) Assay for Keratin 19 (KRT19) using HepaRG (AID 2283512)
How it was run: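 KRT19 transcript measured by TaqMan qRT-PCR, referenced to three housekeeping genes, after HepaRG cells received test chemicals for 48 h. Eight half-log concentrations, top 100 uM, 0.5% DMSO vehicle; increases and decreases both fitted.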

[8] = read-out: JUN Transcription Factor, JUN (gene 3725); test: LTEA_HepaRG_JUN: Life Technologies and Expression Analysis (LTEA) Assay for JUN Transcription Factor using HepaRG (AID 2283513)
How it was run: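 Gene-expression endpoint: JUN mRNA (qRT-PCR, normalized to three reference genes) in HepaRG cultures treated 48 h with chemicals, duplicate wells, 100 uM maximum with half-log dilutions; bidirectional fitting relative to 0.5% DMSO.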

[9] = read-out: Lipase C (LIPC), LIPC (gene 3990); test: LTEA_HepaRG_LIPC: Life Technologies and Expression Analysis (LTEA) Assay for Lipase C (LIPC) using HepaRG (AID 2283514)
How it was run: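 HepaRG, 48 h exposure, 8-pt half-log series from 100 uM in 0.5% DMSO, duplicates. Readout: LIPC mRNA by Fluidigm qRT-PCR, housekeeping-normalized (ACTB/GAPDH/POLR2A). Gain or loss fitted bidirectionally against DMSO baseline.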

[10] = read-out: Lipoprotein lipase (LPL), LPL (gene 4023); test: LTEA_HepaRG_LPL: Life Technologies and Expression Analysis (LTEA) Assay for Lipoprotein lipase (LPL) using HepaRG (AID 2283515)
How it was run: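 HepaRG, 48 h exposure, 8-pt half-log dilutions from 100 uM, 0.5% DMSO vehicle, duplicates; qRT-PCR (Fluidigm array) of LPL mRNA vs housekeeping genes; bidirectional curve fit relative to DMSO baseline.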

Structure (SMILES)	outcome [1]	outcome [2]	outcome [3]	outcome [4]	outcome [5]	outcome [6]	outcome [7]	outcome [8]	outcome [9]	outcome [10]	AC50 [1]	AC50 [3]	AC50 [9]	AC50 [5]	AC50 [7]	AC50 [10]
Nc1c(Cl)c(Cl)nc(C(=O)O)c1Cl	inactive	inactive	inactive	inactive	inactive	inactive	inactive	inactive	inactive	inactive	–	–	–	–	–	–
CSC(=O)c1c(C(F)F)nc(C(F)(F)F)c(C(=O)SC)c1CC(C)C	–	inactive	–	inactive	inactive	inactive	inactive	–	–	inactive	66 µM (active)	49.8 µM (active)	91.9 µM (active)	–	–	–
COc1cc(OC)nc(NC(=O)NS(=O)(=O)c2ncccc2OCC(F)(F)F)n1	inactive	inactive	inactive	inactive	inactive	–	inactive	–	inactive	inactive	–	–	–	–	–	–
Cc1cnc(C2=NC(C)(C(C)C)C(=O)N2)c(C(=O)O)c1 (stereo not drawn)	inactive	inactive	inactive	inactive	inactive	–	inactive	–	inactive	inactive	–	–	–	–	–	–
Cc1ccc(N=CN(C)C=Nc2ccc(C)cc2C)c(C)c1	inactive	inactive	inactive	inactive	inactive	–	inactive	–	inactive	inactive	–	–	–	–	–	–
COC(=O)c1c(C(F)F)nc(C(F)(F)F)c(C2=NCCS2)c1CC(C)C	inactive	inactive	inactive	inactive	–	–	inactive	–	inactive	inactive	–	–	–	12.2 µM (active)	–	–
CCSC(=O)N1CCCCCC1	inactive	inactive	inactive	inactive	inactive	–	inactive	–	inactive	inactive	–	–	–	–	–	–
CCC(C)n1c(=O)[nH]c(C)c(Br)c1=O (stereo not drawn)	–	inactive	–	inactive	–	–	–	–	–	–	8.53 µM (active)	18.1 µM (active)	23.3 µM (active)	6.3 µM (active)	11.8 µM (active)	14.4 µM (active)
N#Cc1c(Cl)cccc1Cl	inactive	inactive	inactive	inactive	inactive	–	inactive	–	inactive	inactive	–	–	–	–	–	–
CCCCOCN(C(=O)CCl)c1c(CC)cccc1CC	–	inactive	inactive	inactive	inactive	–	inactive	–	inactive	inactive	50 µM (active)	–	–	–	–	–
Clc1cccc(C(Cl)(Cl)Cl)n1	inactive	inactive	inactive	inactive	inactive	–	inactive	–	inactive	inactive	–	–	–	–	–	–
Cc1c(COC(=O)[C@@H]2[C@H](/C=C(\Cl)C(F)(F)F)C2(C)C)cccc1-c1ccccc1	–	inactive	inactive	inactive	inactive	–	inactive	inactive	inactive	inactive	34.7 µM (active)	–	–	–	–	–
COC(=O)N(C(=O)N1CO[C@@]2(C(=O)OC)Cc3cc(Cl)ccc3C2=N1)c1ccc(OC(F)(F)F)cc1	–	inactive	–	inactive	–	inactive	–	–	–	–	4.25 µM (active)	40 µM (active)	40 µM (active)	–	16.9 µM (active)	2.97 µM (active)
CCCCC(C#N)(Cn1cncn1)c1ccc(Cl)cc1 (stereo not drawn)	–	inactive	inactive	inactive	inactive	–	inactive	–	inactive	inactive	68.7 µM (active)	–	–	–	–	–
CC(C)(C)C(=O)C(Oc1ccc(Cl)cc1)n1cncn1 (stereo not drawn)	–	inactive	inactive	inactive	inactive	–	inactive	inactive	inactive	inactive	–	–	–	–	–	–
CN=C=S	inactive	inactive	inactive	inactive	inactive	–	inactive	inactive	inactive	inactive	–	–	–	–	–	–
O=C(Nc1ccccc1-c1ccc(Cl)cc1)c1cccnc1Cl	–	inactive	inactive	inactive	inactive	–	inactive	inactive	inactive	inactive	52.5 µM (active)	–	–	–	–	–
Clc1nc(Cl)nc(Nc2ccccc2Cl)n1	inactive	inactive	inactive	inactive	inactive	–	inactive	–	inactive	inactive	–	–	–	–	–	–
CN/C(=N\[N+](=O)[O-])NCc1cnc(Cl)s1	inactive	inactive	inactive	inactive	inactive	–	–	–	inactive	inactive	–	–	–	–	17.8 µM (active)	–
